Values joined by “and” are separate entries in the source; they are usually repeats but may differ in a detail not shown here. Equal entries are not always repeated. In all, about 5,500 compounds went through this assay and about 2,000 (36%) were called active. Inconclusive results (about 18%) are left out. No stated cut-off is given here; in the data, active means normalized growth mostly below about 0.91 (no sharp cut-off); inconclusive means no clear call, values can overlap the other calls; inactive means mostly above about 0.92. This is one part of the list.
Experiment: chemical genetic growth profiling, strain panel (AID 1159580);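 further: tested at 20 µM; growth read once vehicle control cultures reached saturation at 30 °C; 1 = growth at the plate median or of vehicle wells; lower values mean less growth of the strain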
Details: S. cerevisiae deletion strains, growth OD

Measured: normalized growth

Cc1ccccc1N1C(=O)c2cc(S(N)(=O)=O)c(Cl)cc2NC1C (stereo not drawn)
inactive: locus YAL013W, strain DEP1, active compounds read low 0.989 | locus YAL021C, strain ccr4, active compounds read low 1 | locus YAL026C, strain drs2, active compounds read low 0.983 | locus YAL030W, strain snc1, active compounds read low 0.991 | locus YBL061C, strain skt5, active compounds read low 0.987 | locus YBR009C, strain hhf1, active compounds read low 1 | locus YBR021W, strain FUR4, active compounds read low 0.968 | locus YBR023C, strain chs3, active compounds read low 0.989 | locus YBR171W, strain sec66, active compounds read low 0.963 | locus YBR229C, strain ROT2, active compounds read low 0.982 | locus YBR231C, strain swc5, active compounds read low 0.987 | locus YBR279W, strain paf1, active compounds read low 0.996 | locus YCL011C, strain gbp2, active compounds read low 0.997 | locus YCL016C, strain dcc1, active compounds read low 1.03 | locus YCL029C, strain bik1, active compounds read low 0.979 | locus YCL069W, strain vba3, active compounds read low 0.996 | locus YCR088W, strain abp1, active compounds read low 0.978 | locus YDL005C, strain med2, active compounds read low 0.96 | locus YDL035C, strain GPR1, active compounds read low 1.01 | locus YDL040C, strain nat1, active compounds read low 0.986 | locus YDL074C, strain BRE1, active compounds read low 1.02 | locus YDL101C, strain DUN1, active compounds read low 0.985 | locus YDL134C, strain PPH21, active compounds read low 0.983 | locus YDL185W, strain tfp1, active compounds read low 0.984 | locus YDL192W, strain arf1, active compounds read low 0.98 | locus YDR001C, strain nth1, active compounds read low 0.957 | locus YDR069C, strain doa4, active compounds read low 0.96 | locus YDR101C, strain arx1, active compounds read low 0.994 | locus YDR137W, strain rgp1, active compounds read low 1 | locus YDR159W, strain sac3, active compounds read low 0.973 | locus YDR162C, strain NBP2, active compounds read low 0.994 | locus YDR195W, strain ref2 0.944 | locus YDR297W, strain sur2, active compounds read low 1 | locus YDR318W, strain mcm21, active compounds read low 0.99 | locus YDR334W, strain swr1, active compounds read low 0.918 | locus YDR335W, strain msn5, active compounds read low 0.973 | locus YDR388W, active compounds read low 0.994 | locus YDR392W, strain spt3, active compounds read low 1.01 | locus YDR502C, strain sam2, active compounds read low 0.983 | locus YEL003W, strain gim4, active compounds read low 0.978 | locus YEL037C, strain rad23, active compounds read low 0.978 | locus YEL061C, strain CIN8 (second series), active compounds read low 0.985 | locus YEL061C, strain CIN8, active compounds read low 0.993 | locus YER015W, strain faa2, active compounds read low 0.986 | locus YER016W, strain bim1, active compounds read low 0.998 | locus YER110C, active compounds read low 0.976 | locus YER111C, strain swi4, active compounds read low 0.987 | locus YER155C, strain BEM2 (second series), active compounds read low 0.99 | locus YER155C, strain BEM2, active compounds read low 0.981 | locus YER167W, strain BCK2, active compounds read low 0.981 | locus YFR010W, strain ubp6, active compounds read low 0.968 | locus YGL078C, strain dbp3, active compounds read low 0.981 | locus YGL086W, strain mad1, active compounds read low 1.01 | locus YGL167C, strain pmr1, active compounds read low 0.996 | locus YGL173C, strain kem1, active compounds read low 1.01 | locus YGL227W, strain vid30, active compounds read low 0.972 | locus YGL240W, strain doc1, active compounds read low 0.995 | locus YGL248W, strain PDE1, active compounds read low 1 | locus YGL253W, strain hxk2, active compounds read low 0.972 | locus YGR135W, strain pre9, active compounds read low 0.986 | locus YGR229C, strain SMI1, active compounds read low 0.982 | locus YGR252W, strain gcn5, active compounds read low 0.991 | locus YHR013C, strain ard1, active compounds read low 1.02 | locus YHR027C, strain rpn1, active compounds read low 0.991 | locus YHR030C, strain SLT2, active compounds read low 0.987 and 0.961 | locus YHR079C, strain IRE1 (second series), active compounds read low 0.997 | locus YHR079C, strain IRE1, active compounds read low 0.966 | locus YHR094C, strain hxt1, active compounds read low 0.99 | locus YHR129C, strain ARP1, active compounds read low 0.988 | locus YHR142W, strain chs7, active compounds read low 0.969 | locus YHR200W, strain rpn10, active compounds read low 0.982 | locus YIL066C, strain RNR3, active compounds read low 1.01 | locus YIL073C, strain SPO22, active compounds read low 1.03 | locus YIL125W, strain kgd1, active compounds read low 0.991 | locus YIR030C, strain dcg1, active compounds read low 0.987 | locus YJL092W, strain hpr5, active compounds read low 0.992 | locus YJL095W, strain BCK1 (second series), active compounds read low 0.956 | locus YJL095W, strain BCK1, active compounds read low 1.03 and 0.975 | locus YJL115W, strain asf1, active compounds read low 0.965 | locus YJL129C, strain trk1, active compounds read low 0.941 | locus YJL134W, strain LCB3, active compounds read low 0.986 | locus YJL154C, strain vps35, active compounds read low 0.961 | locus YJL164C, strain tpk1, active compounds read low 1.03 | locus YJL166W, strain qcr8, active compounds read low 0.978 | locus YJL168C, strain set2, active compounds read low 0.992 | locus YJL187C, strain SWE1 (second series), active compounds read low 1 | locus YJR043C, strain POL32, active compounds read low 0.994 | locus YJR066W, strain TOR1, active compounds read low 0.923
